Measured values as given in PubChem BioAssay AID504326 (The Scripps Research Institute Molecular Screening Center, 2011).
The whole screen tested about 340,000 compounds, of which about 990 (0.29%) were called active. Rule as the data show it: active = activation above about 18%; inactive = the rest. Only a selection was taken, and actives are over-represented in it overall.

biological target: Mu-type opioid receptor (Homo sapiens) + Delta-type opioid receptor (Homo sapiens) (UniProt P35372+P41143); assay: agonists of OPRM1-OPRD1 heterodimerization, primary screen, cell-based, luminescence (AID 504326); conditions: cells, at 9.3 µM, active compounds read high;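 also: 0% = vehicle-treated cells and 100% = reference agonist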
Sequence (P35372 whole entry, looked up): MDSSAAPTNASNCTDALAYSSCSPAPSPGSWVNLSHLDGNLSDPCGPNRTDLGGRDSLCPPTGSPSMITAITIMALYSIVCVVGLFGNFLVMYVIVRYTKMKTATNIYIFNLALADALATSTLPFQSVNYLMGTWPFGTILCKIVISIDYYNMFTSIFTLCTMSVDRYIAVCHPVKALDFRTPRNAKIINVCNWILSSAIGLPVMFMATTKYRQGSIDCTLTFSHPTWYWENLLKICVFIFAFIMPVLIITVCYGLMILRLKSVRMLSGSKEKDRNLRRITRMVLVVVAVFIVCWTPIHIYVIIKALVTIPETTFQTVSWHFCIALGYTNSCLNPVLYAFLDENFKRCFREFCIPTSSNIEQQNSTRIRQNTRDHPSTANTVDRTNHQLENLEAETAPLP
Sequence (P41143 whole entry, looked up): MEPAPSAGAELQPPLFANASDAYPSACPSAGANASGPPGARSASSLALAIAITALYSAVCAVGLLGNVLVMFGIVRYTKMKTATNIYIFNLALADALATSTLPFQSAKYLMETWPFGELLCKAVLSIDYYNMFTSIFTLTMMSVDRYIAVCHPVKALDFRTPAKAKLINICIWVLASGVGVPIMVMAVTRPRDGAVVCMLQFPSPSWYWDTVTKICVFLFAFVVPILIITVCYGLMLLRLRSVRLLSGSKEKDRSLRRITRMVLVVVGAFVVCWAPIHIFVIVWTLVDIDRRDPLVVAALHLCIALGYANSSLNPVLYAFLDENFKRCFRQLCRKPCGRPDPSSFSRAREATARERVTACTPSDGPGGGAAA

activation, active:
CC(C)(C)OC(=O)N1CCC(NC(=O)c2[nH]cnc2C(=O)N[C@@H](Cc2ccccc2)C(=O)OCc2ccccc2)CC1 21.9%
CCOC(=O)C1(CC2CCCCO2)CCN(Cc2nc(-c3cccs3)oc2C)CC1 (stereo not drawn) 45.6%
COc1ccc(-n2nnnc2-c2nc3ccccc3s2)cc1 20.4%
COc1cccc(/C=N/Nc2cc(C)nc(-c3ccccc3O)n2)c1O 35.6%
Cc1ccc(OCC(=O)Nc2ccc(NC(=O)c3cccs3)cc2)c(C)c1 19.7%

activation, inactive:
CSc1sc(C)cc1C1C(C#N)=C(N)N(c2cccnc2)C2=C1C(=O)CCC2 (stereo not drawn) -1.23%
Cc1ccc(NC(=O)c2oc(=O)c3ccccc3c2-c2ccccc2)c(C)c1 -0.43%
Cc1ccc(S(=O)(=O)NC(C)C(=O)Nc2ccccc2C(=O)N2CCCC2)cc1 (stereo not drawn) 2.72%
COc1ccc(OC)c(CN2CCN(C(=O)CNC(=O)c3cc(C)cc(C)c3)CC2)c1 -5.2%
CCCOc1ccc(C(=O)C(CCC(CNCC)C(=O)c2ccc(OCCC)cc2)CNCC)cc1 (stereo not drawn) 11.1%
CCCCNC(=O)CSc1nc2n[nH]c(C)c2c(=N)n1-c1cccc(Cl)c1C 0.12%
Cc1ccc(OCC(=O)Nc2ccc(N3CCN(C(=O)c4ccco4)CC3)cc2)c(C)c1 2.18%
CCOc1ccccc1-c1nc(CN2CCC(C(=O)N3CCOCC3)CC2)c(C)o1 -0.49%
CN(CC(=O)NCc1cccnc1)S(=O)(=O)c1cc(Cl)ccc1Cl -3.02%
COCCNC(=O)C(c1ccc(C)cc1)N(C(=O)CCC(=O)Nc1ccccn1)c1cccc(C)c1 (stereo not drawn) -0.25%
C=C(C)COc1ccc(-c2nc(N)ncc2-c2ccccc2OC)c(O)c1 5.76%
CN1CCN(NC(=O)Nc2ccc(Br)cc2)CC1 -3.59%
COc1ccc(C2Nc3ccccc3C(=O)N2Cc2ccccc2)cc1Cn1nnc2ccccc21 (stereo not drawn) 15.1%
CCC(C)(C)C1CCC(=NNC(=O)c2ccc(Br)o2)CC1 (stereo not drawn) -0.98%
COc1cc2c(cc1OC)CC1(CCCCC1)N=C2 -3.02%
COc1ccc(C(CNC(=O)c2ccc(S(=O)(=O)Nc3ccccc3F)cc2)N(C)C)cc1 (stereo not drawn) -3.41%
CN(C)CCNC(=O)Cc1ccc([N+](=O)[O-])cc1 -3.71%
CCn1nnnc1SCC(=O)Nc1ccc(N(C)C)cc1 -1.37%
